Reference: PubChem BioAssay (Tox21)
Inconclusive results are not listed. Activity calls are given as the source filed them. Unless noted, calls come from the whole dose curve; as a rule, active = well fitted curve in the direction sought with a large enough effect in the repeat runs; inconclusive = weak or mixed curves; inactive = no such curve, though single readings can be large; an effect the other way counts as inactive or inconclusive.

Key:
[1] = qHTS assay to identify small molecule antagonists of the glucocorticoid receptor (GR) signaling pathway - cell viability counter screen (AID 720693); note: nearly all actives have a fitted effect of over 55% in size
[2] = qHTS assay for identifying genotoxic compounds that show differential cytotoxicity against isogenic chicken DT40 cell lines with known DNA damage response pathways - wild type cell line (AID 743012); note: nearly all actives have a fitted effect of over 60% in size; note: potency is the fitted concentration of half-maximal effect
How it was run: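 Using parental DT40 (300 cells/well), compounds delivered in DMSO incubate 40 h at 37 C/5% CO2. CellTiter-Glo reagent then stands 30 min at room temperature, and luminescence gives cell viability.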

[3] = qHTS assay for identifying genotoxic compounds that show differential cytotoxicity against isogenic chicken DT40 cell lines with known DNA damage response pathways - Rev3 mutant cell line (AID 743014); note: nearly all actives have a fitted effect of over 55% in size; note: potency is the fitted concentration of half-maximal effect
[4] = qHTS assay for identifying genotoxic compounds that show differential cytotoxicity against isogenic chicken DT40 cell lines with known DNA damage response pathways - Rad54/Ku70 mutant cell line (AID 743015); note: nearly all actives have a fitted effect of over 60% in size; note: potency is the fitted concentration of half-maximal effect
[5] = qHTS assay to identify small molecule antagonists of the androgen receptor (AR) signaling pathway - cell viability counter screen (AID 743033; note: nearly all actives have a fitted effect of over 45% in size; note: potency is the fitted concentration of half-maximal effect)
[6] = qHTS assay to identify small molecule antagonists of the androgen receptor (AR) signaling pathway using the MDA cell line - cell viability counter screen (AID 743041; note: nearly all actives have a fitted effect of over 45% in size)
How it was run: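 MDA-kb2 AR-luc human breast carcinoma cells (MMTV-luciferase, AR/GR responsive) were treated with compounds plus R1881 agonist for 16 h at 37 °C. Viability was read as CellTiter-Fluor fluorescence in the same wells as the reporter assay.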

[7] = qHTS assay to identify small molecule antagonists of the thyroid receptor (TR) signaling pathway - cell viability counter screen (AID 743064); note: nearly all actives have a fitted effect of over 50% in size; note: potency is the fitted concentration of half-maximal effect
How it was run: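 In-well cytotoxicity read by CellTiter-Fluor (30 min, 37 C) following 23.5 h exposure of GH3 cells bearing a TRE-luciferase sensor. Compounds were added alongside 1 nM (final) T3 to drive TR transactivation.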

[8] = qHTS assay to identify small molecule antagonists of the thyroid receptor (TR) signaling pathway (AID 743065); note: nearly all actives have a fitted effect of over 55% in size; note: potency is the fitted concentration of half-maximal effect
How it was run: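 GH3.TRE-Luc rat pituitary cells carrying two TR response elements driving luciferase were plated for 4 h, given compound plus 1 nM T3 (final), and incubated 23.5 h at 37 C. ONE-Glo luminescence measured reporter inhibition; CellTiter-Fluor fluorescence tracked cytotoxicity.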

[9] = tested on: thyroid hormone receptor (rat, GH3 cells); assay: qHTS assay to identify small molecule agonists of the thyroid receptor (TR) signaling pathway (AID 743066; calls by dose curve)
[10] = molecular target: Estrogen receptor (Homo sapiens) (UniProt P03372); assay: qHTS assay to identify small molecule antagonists of the estrogen receptor alpha (ER-alpha) signaling pathway (AID 743069; active = well fitted curve in the direction sought with a large enough effect in the signal ratio in the repeat runs, not every such curve was filed as active; the % refers to the signal ratio)
Estrogen receptor (Homo sapiens), sequence (P03372 whole entry, looked up): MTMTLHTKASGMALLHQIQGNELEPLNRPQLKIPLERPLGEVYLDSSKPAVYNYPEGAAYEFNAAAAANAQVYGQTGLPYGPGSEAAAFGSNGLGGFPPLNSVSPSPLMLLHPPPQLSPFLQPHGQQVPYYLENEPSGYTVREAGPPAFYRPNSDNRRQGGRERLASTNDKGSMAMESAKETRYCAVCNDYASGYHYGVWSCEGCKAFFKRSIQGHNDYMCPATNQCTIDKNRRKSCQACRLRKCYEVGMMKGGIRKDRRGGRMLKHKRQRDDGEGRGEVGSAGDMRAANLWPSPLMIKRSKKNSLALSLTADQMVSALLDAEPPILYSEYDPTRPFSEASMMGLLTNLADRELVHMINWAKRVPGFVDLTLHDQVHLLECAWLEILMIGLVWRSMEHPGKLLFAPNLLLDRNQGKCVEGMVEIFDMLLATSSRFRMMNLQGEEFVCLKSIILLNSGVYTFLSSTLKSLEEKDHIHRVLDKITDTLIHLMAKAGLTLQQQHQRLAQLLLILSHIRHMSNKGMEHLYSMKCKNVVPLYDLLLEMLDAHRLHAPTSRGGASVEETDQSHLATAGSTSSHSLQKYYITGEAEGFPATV
How it was run: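 HEK293 cells stably carrying an ER-alpha-UAS-bla beta-lactamase reporter were pre-cultured overnight in 2% charcoal-stripped FBS medium. Test compounds in DMSO were added together with 17beta-estradiol for 18 hr at 37C. Read-out was fluorescence after 2 hr with LiveBLAzer B/G FRET substrate at room temperature.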

[11] = qHTS assay to identify small molecule antagonists of the estrogen receptor alpha (ER-alpha) signaling pathway - cell viability counter screen (AID 743074; calls by dose curve; note: nearly all actives have a fitted effect of over 45% in size; note: potency is the fitted concentration of half-maximal effect)
[12] = molecular target: Estrogen receptor (Homo sapiens) (UniProt P03372); assay: qHTS assay to identify small molecule agonists of the estrogen receptor alpha (ER-alpha) signaling pathway (AID 743075; calls by dose curve)
[13] = molecular target: Estrogen receptor (Homo sapiens) (UniProt P03372); assay: qHTS assay to identify small molecule agonists of the estrogen receptor alpha (ER-alpha) signaling pathway using the BG1 cell line (AID 743079); note: nearly all actives have a fitted effect of over 20% in size
[14] = qHTS assay to identify small molecule antagonists of the estrogen receptor alpha (ER-alpha) signaling pathway using the BG1 cell line (AID 743080; calls by dose curve;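 note: BG1 cells stimulated with 17beta-estradiol alongside compound; series mostly up to about 70 µM; nearly all actives have a fitted effect of over 25% in size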)
How it was run: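 Endogenous full-length ER-alpha in BG1-Luc-4E2 cells drives a stably integrated 4×ERE luciferase gene; compounds were tested against 17beta-estradiol over 21.5 h, with luminescence and multiplexed viability fluorescence recorded.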

[15] = qHTS assay to identify small molecule antagonists of the estrogen receptor alpha (ER-alpha) signaling pathway using the BG1 cell line - cell viability counter screen (AID 743081);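 note: compound given together with 17beta-estradiol as the ER stimulus; series mostly up to about 70 µM; nearly all actives have a fitted effect of over 45% in size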
[16] = molecular target: Aromatase (Homo sapiens) (UniProt P11511); assay: qHTS assay to identify aromatase inhibitors (AID 743083); note: series mostly up to about 70 µM; nearly all actives have a fitted effect of over 55% in size
Aromatase (Homo sapiens), sequence (P11511 whole entry, looked up): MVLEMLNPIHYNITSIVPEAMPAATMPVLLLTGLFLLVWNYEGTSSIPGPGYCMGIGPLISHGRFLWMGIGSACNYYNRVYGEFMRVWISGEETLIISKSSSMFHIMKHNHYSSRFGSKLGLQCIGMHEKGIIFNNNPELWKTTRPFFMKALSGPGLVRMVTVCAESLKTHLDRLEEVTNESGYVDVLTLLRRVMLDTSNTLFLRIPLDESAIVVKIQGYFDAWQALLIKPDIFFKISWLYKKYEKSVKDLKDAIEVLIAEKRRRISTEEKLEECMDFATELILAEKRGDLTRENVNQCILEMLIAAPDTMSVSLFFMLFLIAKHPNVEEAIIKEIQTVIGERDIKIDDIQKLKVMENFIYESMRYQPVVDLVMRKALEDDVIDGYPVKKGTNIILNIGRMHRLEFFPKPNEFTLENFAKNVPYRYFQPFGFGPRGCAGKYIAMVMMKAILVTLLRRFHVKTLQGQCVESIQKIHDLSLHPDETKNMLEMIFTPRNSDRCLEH

[17] = qHTS assay to identify aromatase inhibitors - cell viability counter screen (AID 743084)
[18] = molecular target: Androgen receptor (Homo sapiens) (UniProt P10275); assay: qHTS assay to identify small molecule agonists of the androgen receptor (AR) signaling pathway (AID 743036; active = well fitted activation curve with a large enough effect in the signal ratio in the repeat runs, with a control signal flat, not every such curve was filed as active; the % refers to the signal ratio)
Androgen receptor (Homo sapiens), sequence (P10275 whole entry, looked up): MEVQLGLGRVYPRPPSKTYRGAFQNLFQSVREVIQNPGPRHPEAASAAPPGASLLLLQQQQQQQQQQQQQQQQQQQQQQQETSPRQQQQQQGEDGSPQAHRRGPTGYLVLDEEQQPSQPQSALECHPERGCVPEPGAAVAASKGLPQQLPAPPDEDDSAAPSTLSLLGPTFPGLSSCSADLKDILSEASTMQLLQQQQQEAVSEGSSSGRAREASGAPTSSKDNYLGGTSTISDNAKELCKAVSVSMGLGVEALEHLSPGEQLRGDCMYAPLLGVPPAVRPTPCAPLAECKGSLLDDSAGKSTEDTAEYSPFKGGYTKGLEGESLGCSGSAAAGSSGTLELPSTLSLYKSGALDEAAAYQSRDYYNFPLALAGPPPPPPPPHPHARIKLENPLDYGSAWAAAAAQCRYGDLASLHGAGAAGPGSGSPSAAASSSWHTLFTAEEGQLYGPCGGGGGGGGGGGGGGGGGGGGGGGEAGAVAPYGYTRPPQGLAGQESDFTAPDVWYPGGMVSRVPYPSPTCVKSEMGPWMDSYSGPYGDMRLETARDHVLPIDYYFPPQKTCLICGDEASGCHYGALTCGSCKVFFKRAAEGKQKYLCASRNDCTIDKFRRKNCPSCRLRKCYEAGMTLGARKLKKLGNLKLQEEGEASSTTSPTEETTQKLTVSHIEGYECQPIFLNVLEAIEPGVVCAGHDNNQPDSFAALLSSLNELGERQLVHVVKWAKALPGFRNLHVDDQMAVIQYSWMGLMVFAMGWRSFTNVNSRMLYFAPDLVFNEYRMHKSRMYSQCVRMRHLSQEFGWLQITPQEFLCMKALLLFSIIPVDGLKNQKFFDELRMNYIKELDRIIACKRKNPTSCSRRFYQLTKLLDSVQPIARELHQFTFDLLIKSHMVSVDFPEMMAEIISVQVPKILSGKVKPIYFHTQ
How it was run: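 Activation was read as beta-lactamase FRET signal from LiveBLAzer B/G substrate, added for 2 h at room temperature. Before that, GeneBLAzer AR-UAS-bla GripTite (HEK293) cells had 16 h compound exposure at 37C.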

[19] = molecular target: Androgen receptor (Homo sapiens) (UniProt P10275); assay: qHTS assay to identify small molecule agonists of the androgen receptor (AR) signaling pathway using the MDA cell line (AID 743040; note: nearly all actives have a fitted effect of over 20% in size; note: potency is the fitted concentration of half-maximal effect)
How it was run: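 MDA-kb2 breast carcinoma cells stably carrying an MMTV-driven luciferase reporter (AR- and GR-responsive) were seeded and held 5 h at 37C, 0% CO2, then exposed to compounds in DMSO for 16 h. Luminescence was read 30 min after ONE-Glo addition.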

[20] = molecular target: Androgen receptor (Homo sapiens) (UniProt P10275); assay: qHTS assay to identify small molecule antagonists of the androgen receptor (AR) signaling pathway using the MDA cell line (AID 743042; note: nearly all actives have a fitted effect of over 55% in size)
How it was run: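 MDA-kb2 cells (human breast carcinoma, stably carrying an MMTV-luciferase reporter responsive to AR and GR) were plated at 3,000 cells/well and preincubated 5 hr at 37C, then given compound plus R1881 agonist for 16 h. ONE-Glo luminescence was read.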

Measured: Potency

O=C(O)c1cccc(Oc2ccccc2)c1
not listed: [17] | [18] | [19] | [20]
inactive: all other assays above

O=P(O)(O)Oc1ccccc1
not listed: [18] | [19] | [20]
inactive: all other assays above

COc1cc(NCc2ccc3nc(N)nc(N)c3c2C)cc(OC)c1OC
active: [2] 0.133 µM | [3] 0.15 µM | [4] 0.266 µM | [5] 0.674 µM | [7] 8.41 µM | [8] 0.668 µM | [11] 0.213 µM
inactive: [1] | [6] | [9] | [10] | [12] | [13]

CC(=O)NNC(C)=O
not listed: [18] | [19] | [20]
inactive: all other assays above

CCCCCCCCCCCCCCN(C)C
not listed: [18] | [19] | [20]
inactive: all other assays above

CC1CCCC(=O)C1=O (centres undefined)
inactive: all assays above

COc1ccc(-c2cc(C(F)F)nn2-c2ccc(S(N)(=O)=O)cc2)cc1F
not listed: [18] | [19] | [20]
inactive: all other assays above

CC(=O)OCCC1CCCCC1
not listed: [18] | [19] | [20]
inactive: all other assays above

Nc1cccc2c(N)cccc12
inactive: [1] | [5] | [19] | [7] | [8] | [9] | [12] | [14] | [17]
active: [2] 54.5 µM | [3] 47.2 µM | [4] 41.6 µM

CC(C)C(=O)OCCOc1ccccc1
not listed: [18] | [19] | [20]
inactive: all other assays above

ClC1=C(Cl)C1(Cl)Cl
not listed: [18] | [19] | [20]
inactive: all other assays above

CC(C)(C)NCC(O)COc1cccc2c1C[C@H](O)[C@H](O)C2 (some centres undefined)
not listed: [18] | [19] | [20]
inactive: all other assays above

CCOC(=O)c1ccc(NC(=O)CN2CCCCC2)cc1
active: [2] 11.9 µM | [3] 10.6 µM | [4] 10.6 µM
not listed: [8] | [10] | [13] | [14]
inactive: all other assays above

C[C@H](CS)C(=O)N1CCC[C@H]1C(=O)O
not listed: [7] | [10] | [12] | [13] | [14]
inactive: all other assays above

O=C(NC(Cc1cc(=O)[nH]c2ccccc12)C(=O)O)c1ccc(Cl)cc1 (centres undefined)
not listed: [18] | [19] | [20]
inactive: all other assays above

O=C(O)/C=C/c1ccc(O)c(O)c1
active: [19] 27.5 µM
not listed: [10] | [12] | [13] | [14] | [17] | [18]
inactive: all other assays above
